Test results as given in PMC13494018.
Values without a mark were called inactive. No rule for the calls is given here.

Biological target: VTCN1, Q7Z7D3
Sequence (Q7Z7D3 whole entry): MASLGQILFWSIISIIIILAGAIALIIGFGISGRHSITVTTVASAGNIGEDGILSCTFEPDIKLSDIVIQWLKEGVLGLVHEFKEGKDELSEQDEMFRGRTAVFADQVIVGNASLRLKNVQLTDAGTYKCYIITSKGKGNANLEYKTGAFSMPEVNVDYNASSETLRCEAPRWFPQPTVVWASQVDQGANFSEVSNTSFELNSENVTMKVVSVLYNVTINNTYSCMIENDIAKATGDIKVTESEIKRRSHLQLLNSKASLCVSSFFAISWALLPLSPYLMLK

| Binder | binding in a display sort |
| --- | --- |
| design_607_777643b9-bd23-49d1-80ae-2b1434974efa_2023_dldesign_0_cycle1_af2pred (protein) SAEAAAVKAEVDALTAAAVAATPEEAAKLGSQAAALAYEAAAEYASLSAREKDPEKAAEYKALADALREAARAARDRVAAAIAAKLA | not found |
| design_607_777643b9-bd23-49d1-80ae-2b1434974efa_1902_dldesign_0_cycle1_af2pred (protein) DVEKVAKEAIEKLEEYGKRVPELAPEAKKAIERVKRRKEEGEKNPKFAPASIEAIKDTAENLKKKAEKLEKA | not found |
| design_607_777643b9-bd23-49d1-80ae-2b1434974efa_1959_dldesign_0_cycle1_af2pred (protein) MEKAEEYLEEAKKALEKAEEYIAKAAADPANRAAYAAKAAQYAQEARILADGLELVDPSMKPEAEELRERARELIKKLAAVL | not found |
| design_607_777643b9-bd23-49d1-80ae-2b1434974efa_278_dldesign_0_cycle1_af2pred (protein) SSLTLEASKKSGEAYFLLNEAEFLAKKKGDEETAKKAEEARKKLKEKLDAAKTGAEKLAAALEGLKEAEKIYKEALE | not found |
| design_607_777643b9-bd23-49d1-80ae-2b1434974efa_1068_dldesign_0_cycle1_af2pred (protein) MKKKASELMHEAYELAALAEAYPENAEEYYKKAKEYGEEAVKEAEKYDPEYGKKAKERAEKVTKRAKEAVEKYKKEK | not found |
| design_607_777643b9-bd23-49d1-80ae-2b1434974efa_280_dldesign_0_cycle1_af2pred (protein) GAEKEKAEKIAKEKLAEGKKLAEEAKKGTPEEAKKKRKEFLEELKKLAKEGTPYLAKLLAKVAAEVSEAFAEAYAEALRK | not found |
| design_607_777643b9-bd23-49d1-80ae-2b1434974efa_1448_dldesign_0_cycle1_af2pred (protein) AAAEEARKAAITAAADTLAEADGDVYLAANELAKKVGPEAGKAILEKAKAARKEALAAIKEDPAAGAALAKRKGEEILKEAKELIEKA | not found |
| design_607_777643b9-bd23-49d1-80ae-2b1434974efa_981_dldesign_0_cycle1_af2pred (protein) MAEEAKKKLEQAAKLMAIAYETLAAGERGLATPEELKEAAKKAEEAAKLAKEVGKVTPEKEYYEKAAKRAEKVAKRLKELAKKIEE | not found |
| design_607_777643b9-bd23-49d1-80ae-2b1434974efa_1467_dldesign_0_cycle1_af2pred (protein) AEERAKKVIKEAEELRKEAIALAEKYKENPEVRKLAVEAAHYALLAISAAKAGVKFLPYAEEYLKKAKELYEKGKALAEALEKEKEEK | not found |
| design_607_777643b9-bd23-49d1-80ae-2b1434974efa_1637_dldesign_0_cycle1_af2pred (protein) MEKDEALVERAFEAGGELFEKYPEGSKIASAMIRAATIARKDPEAGLEYLRERGLELGEEVAEEATERFRKILEEL | not found |
| design_607_777643b9-bd23-49d1-80ae-2b1434974efa_1601_dldesign_0_cycle1_af2pred (protein) ASEEVKKQAEASSAAYREAKKVAKYVKANAADPKAAEIAKKANALIEEAMTGDAETAEKKTKEIAKLAKE | not found |
| design_607_777643b9-bd23-49d1-80ae-2b1434974efa_1871_dldesign_0_cycle1_af2pred (protein) DMKEEAKKVAKEAKEVAKKVYELDPAKGSELSAKIHEAEALVKHPKFAEEGLKELKETLKKAKELLKKLE | not found |
| design_607_777643b9-bd23-49d1-80ae-2b1434974efa_1383_dldesign_0_cycle1_af2pred (protein) DGEEFLKKLKERGELIKKKYPVAAEEITKITDEAVKVAQKGIEDPEKFEEYKKEATDLLHKAREIGAEKEVEAKL | not found |
| design_607_777643b9-bd23-49d1-80ae-2b1434974efa_665_dldesign_0_cycle1_af2pred (protein) MKETEEEIKKIEEEAKELAEKGKEKSVEEFKKEMVKFIFSLADEGAHPEAISSAARIAKESYEKLKKKEEEEKK | not found |
| design_607_777643b9-bd23-49d1-80ae-2b1434974efa_1272_dldesign_0_cycle1_af2pred (protein) EEAFKEAGEKALEYAEKVLKLAKKEPEVLEKAEKGLELLKKGIETGDKDLLVKARSYFLQVASYASPEVAEVAEKAAEYIDEAYILLS | not found |
| design_607_777643b9-bd23-49d1-80ae-2b1434974efa_640_dldesign_0_cycle1_af2pred (protein) AETEKKIKELEKKAHDAYQKAAEYYHDKNLKEAGDLYRKAAKLYAEAAKALAKGEEAPKAEEYEAKAKAYEEEAQKLKA | not found |
| design_607_777643b9-bd23-49d1-80ae-2b1434974efa_321_dldesign_0_cycle1_af2pred (protein) SKIYEEKKKEIEEAAEKAKELAKKDPEKGRKYLKEKNKKFKEFVEKLKADPKTKADAEKILKEASKKSAEVYEVIAEEEQKKRRE | not found |
| design_606_b60ff77f-1541-4e5f-8260-46d5e5f6b85e_2386_dldesign_0_cycle1_af2pred (protein) KEEEFEKLKQKAAQLILESYDALSKNIEEAKKYLKEALKAAEEAKKVDPEKGEEVLKKVEKTSKSILKSMELAKKA | not found |
| design_607_777643b9-bd23-49d1-80ae-2b1434974efa_1995_dldesign_0_cycle1_af2pred (protein) EKEKELKEEVKEAGKRAEERVSRRAAKATNQQQKEATKALADNAIASIRKLAEEKGKETGKEEEFKKLAEEAEKKISAIVEAV | not found |

| Binder | binding in a display sort |
| --- | --- |
| design_607_777643b9-bd23-49d1-80ae-2b1434974efa_1562_dldesign_0_cycle1_af2pred (protein) GKELLEKIKKLSEEAVFATADDPEKGKEKLEEAKKLVKEAEKLPEAPKAKEALEKAEKVSKSIIEDIEKAK | not found |
| design_607_777643b9-bd23-49d1-80ae-2b1434974efa_1207_dldesign_0_cycle1_af2pred (protein) AVAEAAQYAQEARQYAAEAEYLGKKYGKKNKEIKKYAEKAKEAAKKAREAAKKGDLEAAKEYAKKAKELAEKAEELAKKEEE | not found |
| design_607_777643b9-bd23-49d1-80ae-2b1434974efa_649_dldesign_0_cycle1_af2pred (protein) DAAKAAAKAFAAGAIKLAEKLAKEYPEIAATMKEAIAAAKEAAKLADTDAAAGKAAASAANFTVLEAYAEAKA | not found |
| design_607_777643b9-bd23-49d1-80ae-2b1434974efa_1238_dldesign_0_cycle1_af2pred (protein) SLKEALLEEAKEAIKAAKAGDASKVAAETLEMRSAAEALAKDDEEAKKFAEKTRKALELLRKDPEKGLKYAEEVAKEIIKAIE | not found |
| design_607_777643b9-bd23-49d1-80ae-2b1434974efa_839_dldesign_0_cycle1_af2pred (protein) AAAAAKAQADAILADAKAKAAEALKKDPKTGAEEAAKIYRAAAAKLRALGAEVADDPEAVAYLSKVAAELYELAAEYASKAARL | not found |
| design_607_777643b9-bd23-49d1-80ae-2b1434974efa_37_dldesign_0_cycle1_af2pred (protein) SSNKETADAIRDAVKAAQEVGKLAKEKLSPEEAKAVADELNKAIFDLVDTAASEGVDGAKAAAADVKAKVEKLKKEIAAKAAAA | not found |
| design_607_777643b9-bd23-49d1-80ae-2b1434974efa_1231_dldesign_0_cycle1_af2pred (protein) AEEEKKKKEEEKKRTAENKALAYEEAARHAMEQGEKGSPEQRPAAVERAREFAKRAIEADPKKGAELLKEVEAFAAKWEEEA | not found |
| design_607_777643b9-bd23-49d1-80ae-2b1434974efa_648_dldesign_0_cycle1_af2pred (protein) SEEERRRREEAYRELSEALREARELGKRLKEAGADPEVIKRLSELLAEISETLAELRAGLANEEEIERAKEAAREALELAREELERL | not found |
| design_607_777643b9-bd23-49d1-80ae-2b1434974efa_351_dldesign_0_cycle1_af2pred (protein) SEEEAKKLAEEAAKKAREAAEEAEKLAKEAEKIGNKKIANKLYAYAERLKNVAESVELHAGDKEYAEKGLEVTEKLRKKAKELYKEAK | not found |
| design_607_777643b9-bd23-49d1-80ae-2b1434974efa_1961_dldesign_0_cycle1_af2pred (protein) SEEEAKKKAEKAAEEAKKLAKEGAKFPEKAEELTEKAKEIAKELAKAGFPKLGSEAAAAAHEAQAEANLKKR | not found |
| design_607_777643b9-bd23-49d1-80ae-2b1434974efa_1681_dldesign_0_cycle1_af2pred (protein) HMTPEQIAAAKATAAAAAALAANAATTTQAQITAVMDAAAAAMPEFADTFATLRATMLANYADKAGVAKGLAAVARMLAASAKAAE | not found |
| design_607_777643b9-bd23-49d1-80ae-2b1434974efa_1699_dldesign_0_cycle1_af2pred (protein) SEKVEEVAKKEAEKIKEVAKKYGIEEEGKKAVERLKKKAEEAKKWKKPEIGAESVKTYGEGALKSVEILGKKKAA | not found |
| design_607_777643b9-bd23-49d1-80ae-2b1434974efa_21_dldesign_0_cycle1_af2pred (protein) MEVEKLRKKAVEEAKKGGLGTPEEAREKRKKAEELLKEMKKAGATEEEVAKAATEAAEAYVEAKNEKYLKE | not found |
| design_607_777643b9-bd23-49d1-80ae-2b1434974efa_1377_dldesign_0_cycle1_af2pred (protein) AEVAALVKKASEAMGEARFNANAAEKIPEEAEEYAKKAEEAIKAFRDALAQIRALAAEASPETLAAADRAEARLKELEKKVKEALKK | not found |
| design_607_777643b9-bd23-49d1-80ae-2b1434974efa_529_dldesign_0_cycle1_af2pred (protein) NLGEKASKATKVLVDAAKEIAKKAGEEAKAKAAAALVTLFSLFEDPEKAAKEAKALVPEKAKPIVEKAAKEADKLLN | not found |
| design_607_777643b9-bd23-49d1-80ae-2b1434974efa_1186_dldesign_0_cycle1_af2pred (protein) KEAEIKAEAQALIDAVRAAAAAAVALAADPAAARALLTAAIGKVLEGSKEAASLALPEAVAIAREAGAAAEAAHAAAA | not found |
| design_607_777643b9-bd23-49d1-80ae-2b1434974efa_1990_dldesign_0_cycle1_af2pred (protein) MKEIIKLESESLRKLVRVAREVAEADPSLKPLAEEAILAAADNPEEGAKKVEELAKASLKVEGGEEYAKKLKEVAEKLKEVEEIYK | not found |
| design_607_777643b9-bd23-49d1-80ae-2b1434974efa_1839_dldesign_0_cycle1_af2pred (protein) GMEAGKKALAEADKAGAAAIAAAKAGDVKAASAAAGEAYFYLAEAYVEFGPEADEEIKAKRQALLDALKKATAEAAA | not found |
| design_607_777643b9-bd23-49d1-80ae-2b1434974efa_139_dldesign_0_cycle1_af2pred (protein) NEEQKKLAEEAIEEIKRLQEKAFDAVGAGDIEEAKKYLEEMEKVAKETAAKVPPEYAKKVLEALEKAKKAVESAIKAAEENEK | not found |
